AmpC nodet inh – blocks E. coli AmpC beta-lactamase in absence of detergent. AID 585. AmpC nitrocefin hydrolysis, absorbance 480 nm, no detergent. actives 1.8% (n = 71,000). P00811. Potency, µM (top dose mostly 28.7 µM), inactives show top-dose activity change, negative = inhibition; note: % of control where 0% means no effect
Target sequence (P00811 whole entry, looked up): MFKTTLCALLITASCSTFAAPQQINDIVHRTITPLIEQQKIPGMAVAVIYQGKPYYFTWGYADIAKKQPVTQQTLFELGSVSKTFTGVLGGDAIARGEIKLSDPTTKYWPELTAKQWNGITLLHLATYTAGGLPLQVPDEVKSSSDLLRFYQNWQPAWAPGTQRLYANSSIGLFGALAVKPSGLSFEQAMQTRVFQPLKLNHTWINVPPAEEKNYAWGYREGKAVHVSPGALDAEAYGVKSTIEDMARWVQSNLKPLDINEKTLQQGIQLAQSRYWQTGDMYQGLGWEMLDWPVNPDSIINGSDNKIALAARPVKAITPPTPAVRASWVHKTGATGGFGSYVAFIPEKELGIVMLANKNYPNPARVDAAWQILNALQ
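Enzyme, pH 7.0 phosphate. Compound titrations were pre-incubated with AmpC for 15 min at room temperature before nitrocefin (stock 800 uM) addition; product formation was recorded at 480 nm every 20 s for 4 min.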
LT uptake inh – anthrax lethal toxin internalization inhibition | Cells, anthrax lethal toxin internalization, FRET ratio (460/530) | Potency, µM (highest dose often 40 µM), inactives show at the highest dose activity change, negative = inhibition, actives largely listed as inhibitors | actives 0.67% (n = 70,000) | AID 912; note: % is set by controls: 0 for no effect and ±100 for the full control effect; nearly all actives have a fitted effect of over 50% in size
SmPrx2 inh – inhibitors of Schistosoma mansoni peroxiredoxin 2; S. mansoni Prx2 activity coupled to TGR/GSH (TGR is thioredoxin glutathione reductase), NADPH fluorescence loss, qHTS; Potency, µM; actives 0.07% (n = 65,000); AID 448
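Coupled assay in which S. mansoni TGR passes NADPH reducing equivalents via glutathione to Prx2, which reduces H2O2. Compounds were preincubated 15 min at room temperature with 25 nM TGR/50 nM Prx2 mix. Kinetic NADPH fluorescence loss (ex 365/em 450 nm) was monitored.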
AmpC inh det – inhibitors of E. coli AmpC beta-lactamase with detergent; P00811; purified AmpC, nitrocefin hydrolysis with detergent; Potency, µM (doses to about 28.7 µM), for the others: top-dose activity change, negative = inhibition; actives 0.09% (n = 71,000); AID 584; active = well fitted curve in the direction sought with a large enough effect; inconclusive = small, poorly fitted or top-dose-only effect; note: % is set by controls: 0 for no effect and ±100 for the full control effect
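E. coli AmpC (5.3 nM) in 20 mM phosphate pH 7.0 with 0.01% Triton X-100, preincubated 15 min RT with compound; nitrocefin (2 uL of 800 uM stock) hydrolysis followed by 480 nm absorbance every 20 s over 4 min.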
* hit, by the source's call; ? = inconclusive; . = not tested or not shown; ! = not active in a repeat; [ ] = remark or other dose. Shown are actives, neighbours in structure and some others; about 2.4% of the full set was active somewhere. Unless noted, calls come from the whole dose curve. Potency is the fitted concentration of half-maximal effect.

SMILES | AmpC nodet inh | LT uptake inh | SmPrx2 inh | AmpC inh det
COc1ccc2c3c([nH]c2c1)C(C)=NCC3 | -1.1% | ? | >57 | -3.3%
CC1(C)C(=O)NC2=C1C(=O)C(=O)c1ccccc12 | 0.6% | ? | >57 | -4.2%
Oc1ccc2c3c1O[C@@H]1c4[nH]c5c(c4C[C@@]4(O)[C@@H](C2)N(CC2CC2)CC[C@]314)C[C@]1(O)[C@@H]2Cc3ccc(O)c4c3[C@@]1(CCN2CC1CC1)[C@H]5O4 | 23.1% | -2.3% | >57 | -2.3%
C=CC1=C(C(=O)O)N2C(=O)[C@@H](NC(=O)/C(=N\OCC(=O)O)c3csc(N)n3)[C@@H]2SC1 | 0.316µM* | 3.0%[3.58 µM] | >57 | 0.2µM*
Cn1c(C[C@@H](O)c2nc3ccccc3n2C)nc2ccccc21 | 3.7%[5.75 µM] | -13.0%[8 µM] | >57 | -3.7%[5.75 µM]
Cc1ccc(-c2noc(-c3ccccc3Br)n2)cc1 | -16.6% | ? | . | 9.5%
N=C(N)SCCc1ccc(OCc2ccc([N+](=O)[O-])cc2)cc1 | 15.8µM* | -19.4% | >57 | -6.9%
COc1cccc(CNc2nc3ccccc3n2CCN2CCCCC2)c1 | 50.5% | 2.2% | >57 | -3.1%
CC1(C)S[C@@H]2[C@H](NC(=O)[C@@H](N)c3ccc(O)cc3)C(=O)N2[C@H]1C(=O)O | 1.26µM* | 1.9%[3.58 µM] | >57 | 0.316µM*
O=C(C1=C(O)C(=O)N(Cc2ccccc2)C1c1ccncc1)c1ccco1 (stereo not drawn) | -0.2% | 1.0% | >57 | -2.3%
c1ccc2c(c1)c1c3n2CCNC3CCC1 (stereo not drawn) | 10.7% | ? | >57 | -3.5%
Cc1noc(C)c1S(=O)(=O)N(CC(=O)Nc1ccc2c(c1)OCO2)c1ccc(C(C)C)cc1 | -0.6% | ? | >57 | 4.2%
Cc1ccccc1/C=C\C1=NCCN1 | -6.0% | -2.1% | >57 | -0.2%
Nc1ccccc1-c1ccccc1 | -12.7% | 2.6% | . | 8.0%
OCCN1CCN(CCCN2c3ccccc3Sc3ccc(Cl)cc32)CC1 | 123.5%[12.8 µM] | 25.1µM*! | >57 | -0.1%[12.8 µM]
O=C(CCCn1c(=O)[nH]c2ccccc2c1=O)N1CCN(c2ccccn2)CC1 | 3.16µM*[single pt active] | 11.9% | >57 | 11.7%
Cc1ccccc1S(=O)(=O)Cc1ccc(C(=O)N2CC(C)CC(C)C2)o1 (stereo not drawn) | 3.98µM*[single pt active] | 2.7% | >57 | 10.0%
COc1ccc(Cl)cc1-c1nc(-c2ccc(Br)o2)no1 | 3.16µM*[single pt active] | -8.1% | >57 | 12.9%
COc1ccccc1Oc1ccc2c(c1)C(=O)N(c1ccc(O)cc1)C2=O | 12.6µM*[single pt active] | 0.5% | >57 | -1.6%
CC1(C)[C@@H]2CC[C@]1(C)CN(CCC[N+](C)(C)C)C2 | -5.5%[5.75 µM] | 10.0%[8 µM] | >57 | -2.8%[5.75 µM]
CN1CCN(CCCN2c3ccccc3Sc3ccc(C(F)(F)F)cc32)CC1 | 29.3%[5.75 µM] | 10µM*! | >57 | 0.1%[5.75 µM]
CCCNC(=O)CS(=O)Cc1nc(-c2ccccc2C)oc1C (stereo not drawn) | 3.98µM*[single pt active] | ? | >57 | 12.8%
Cc1noc(NS(=O)(=O)c2ccc(NC(=O)CSc3ncccn3)cc2)c1C | -8.1% | 3.5% | 6.8* | 3.2%
CC(C)Cc1nnc(NS(=O)(=O)c2ccc(Cl)cc2)s1 | 3.98µM*[single pt active] | -14.1% | >57 | 25.3%
CCCCN(CC)S(=O)(=O)c1cccc2cccnc12 | 10.1% | ? | >57 | 12.9%
SMILES | AmpC nodet inh | LT uptake inh | SmPrx2 inh | AmpC inh det
Cc1ccc2nc(NC(=O)C3CCCN(S(=O)(=O)c4cccnc4)C3)sc2c1 (stereo not drawn) | 3.98µM*[single pt active] | -29.5% | >57 | 12.8%
CN(C)C(=O)Cn1nc(-c2ccccc2)c2ccccc2c1=O | 10.6% | 4.1% | >57 | -3.2%
COc1ccccc1OCCn1cc(C(=O)c2ccco2)c2ccccc21 | 5.8% | 10µM* | >57 | 6.2%
CN(C)CCCN1c2ccccc2Sc2ccc(Cl)cc21 | 51.9%[12.8 µM] | ? | >57 | 0.7%[12.8 µM]
Cc1ccccc1S(=O)(=O)Cc1ccc(C(=O)N2CCN(c3cccc(C)c3C)CC2)o1 | 84.8% | ? | >57 | -3.2%
Cc1ccc(NC(=O)CSc2nnc(Cn3c(=O)sc4ccccc43)n2C)cc1 | 23.1% | -9.3% | >57 | 14.2%
CC(C)c1ccc(Cn2ccc3c4c(N)nc(NC5CC5)nc4ccc32)cc1 | 12.0% | 25.1µM* | >57 | -3.7%
Cc1ccccc1CNc1nc(N)n(-c2ccccc2)n1 | 3.98µM*[single pt active] | -6.1% | >57 | 6.1%
Cc1nc2ccc(S(=O)(=O)NC(C(=O)NC3CCCC3)C(C)C)cc2s1 (stereo not drawn) | 3.98µM*[single pt active] | 4.7% | >57 | 6.9%
COc1cccc2c1C(=O)c1c(O)c3c(c(O)c1C2=O)C[C@@](O)(C(C)=O)C[C@@H]3O[C@H]1C[C@H](N)[C@H](O)[C@H](C)O1 | 144.3% | 15.8µM* | >57 | 8.6%
COc1ccc(S(=O)(=O)N2CCN(C)CC2)c2ccccc12 | 3.98µM*[single pt active] | 18.9% | >57 | 11.3%
Cc1nc(NC2CCCCC2)c2nc(-c3ccccc3)n(C(C)CN(C)C)c2n1 (stereo not drawn) | 118.6% | ? | . | 10.5%
COc1cc(C)cc(OC)c1/C=C\C(=O)O | 0.3%[5.75 µM] | 2.6%[8 µM] | >57 | -5.4%[5.75 µM]
Cc1cccc2cc3ccc4ccccc4c3cc12 | 3.6%[5.75 µM] | ? | >57 | -0.6%[5.75 µM]
Cc1ccc(NC(=[OH+])c2cc3ccccc3cc2O)c(C)c1.Cc1ccc(NC(=[OH+])c2cc3ccccc3cc2O)c(C)c1.[Ni] | ? | ? | >57 | -3.6%[5.75 µM]
CC1=NCCc2c1[nH]c1cc(O)ccc21 | 12.6µM*! | ? | >57 | 1.2%
Cc1ccc(N2C(=O)c3ccccc3C2Nc2cccnc2)nc1 (stereo not drawn) | 3.98µM*[single pt active] | -6.6% | >57 | 10.9%
CCc1ccc(CCN2CCCCC2)nc1 | -0.7%[5.75 µM] | -2.8%[8 µM] | >57 | -1.7%[5.75 µM]
NS(=O)(=O)c1ccc(NC(=O)CCC2CCCCC2)cc1 | 7.94µM* | -21.9% | . | 9.0%
CN(C)c1ccc(NC(=O)c2ccc(COc3cccc(Cl)c3)o2)cc1 | 15.6% | 10µM* | >57 | 9.2%
CCc1c(C)nc2cc(-c3cc(OC)cc(OC)c3)nn2c1N1CCCC1 | 88.5% | 12.6µM* | >57 | -1.5%
COc1ccccc1NC(=O)N1CCN(c2ccccn2)CC1 | 3.98µM*[single pt active] | 5.6% | >57 | 12.6%
COc1cc(C2CC(=O)N3CN(Cc4ccco4)CSC3=C2C#N)ccc1OCc1ccccc1 (stereo not drawn) | 3.98µM*[single pt active] | ? | >57 | 9.4%
O=C(Nc1nnc(C2CC2)s1)c1cccc(S(=O)(=O)N2CCc3ccccc32)c1 | 10µM* | 0.9% | >57 | -1.8%
O=C(NCCO)c1ccc2[nH]c3c(c2c1)CCCC3 | 2.3% | -13.2% | . | 5.3%
CN(CCC#N)C(=O)Cn1nc(Cc2ccncc2)c2ccccc2c1=O | 3.98µM*[single pt active] | -4.4% | >57 | 11.2%
O=C(NCCc1ccccc1)C1CCCN(S(=O)(=O)c2cccnc2)C1 (stereo not drawn) | 2.7% | -0.5% | >57 | -1.5%
COc1cc(NCC[C@@H]2CCCCN2)c2ncccc2c1 | 0.0%[5.75 µM] | 0.8%[8 µM] | >57 | -3.1%[5.75 µM]
COc1ccccc1S(=O)(=O)Cc1ccc(C(=O)NCCN2CCCCCC2)o1 | 3.98µM*[single pt active] | -17.2% | >57 | 10.5%
